Experimental data published in the supplement of paper PMC3842684.

tested on: P. falciparum NF54-pfs16-GFP early (I-III) stage gametocytes; test: relative % inhibition of viable gametocyte number; higher = more gametocytocidal; details: 0.5 µM; stage: early (I-III) gametocyte; incubation 72 h
In short: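 Magnet-isolated NF54 pfs16-GFP gametocytes at early (I/IIa, day 2) or late (day 8) stage were exposed to compound at 5 or 0.5 µM for 72 h at 37°C, 5% CO2, 5% O2, at 10% parasitaemia and 0.1% haematocrit. Elongated GFP objects with MitoTracker Red signal above cut-off were counted as viable by confocal imaging. Relative inhibition was normalised to in-plate vehicle and positive-control wells.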

Compound	relative % inhibition
O=C(Nc1ccc(N2CCCCC2)c(Cl)c1)c1ccc(Br)o1	5.95%
COC(=O)c1ccc(C2C3=C(O)CC(c4ccc(F)cc4)CC3=Nc3ccccc3N2C(=O)c2ccccc2)cc1 (stereo unspecified)	26.9%
Clc1cc(Br)ccc1-c1ccc(CNCC2CCNCC2)o1	92.6%
COc1cc2cc(C(=O)Nc3ccccc3)c(N)nc2cc1OC	16.8%
Cn1c(=O)c2cc(C(=O)NCCCN3CCCCCC3)sc2c2ccccc21	13.6%
COCCn1c(C)nc2ccccc2c1=O	9.29%
COc1ccc(C(=O)NC(c2ccccc2Cl)c2cc(Cl)c3cccnc3c2O)cc1 (stereo unspecified)	5.42%
CCn1c(SCC(=O)Nc2cc(C(F)(F)F)ccc2Cl)nc2ccccc2c1=O	27.2%
CCOc1cccc2sc(N(Cc3cccnc3)C(=O)C3CCCCC3)nc12	16.6%
Cc1ccc2c(C)nc(Nc3nc(C)cc(-c4ccccc4)n3)nc2c1	38%
CCOc1ccc(-c2nonc2NC(=O)c2cccc(C)c2)cc1OCC	31.4%
Cc1cc(NC(=O)c2ccc(-c3ccccc3)cc2)no1	-6.51%
COc1ccc(CNC2CCN(c3ccc(NC(=O)c4cccc(Cl)c4)cc3)CC2)cc1OC	-12.4%
FC(F)(F)c1ccc(Nc2nnnc3ccccc23)cc1	7.13%
Cc1ccc(N2C(=O)C3C(C2=O)C2(c4ccccc4)C(=O)C3(c3ccccc3)C(c3ccccc3)=C2c2ccccc2)cc1 (stereo unspecified)	20.5%
Clc1ccc2[nH]c3c(NCCCN4CCOCC4)ncnc3c2c1	61.4%
COc1cccc(Nc2nc(N)c3ccccc3n2)c1	-16.5%
Cc1ccc(N2C3c4ccccc4N(S(=O)(=O)c4ccc(C)cc4)C2c2ccccc2N3S(=O)(=O)c2ccc(C)cc2)cc1	61%
C=C(C)CCC(C)N1CCC(N2CCC(C(=O)NCCc3ccccc3)CC2)CC1 (stereo unspecified)	-2.27%

Compound	relative % inhibition
CCOc1ccc(Nc2c3ccccc3nc3ccccc23)cc1	-20.8%
CCOC(=O)c1cnc2ccc(OC)cc2c1Nc1ccc(N2CCN(C)CC2)cc1	53%
COc1ccc(CNC(=O)c2cc3c(=O)n4ccccc4nc3n(CCc3ccccc3)c2=N)cc1	2.74%
Cc1ccc(CSCc2ccc(C(=O)NC3CC3)o2)cc1	1.49%
CCCCNc1nc(NC(C)(C)C)nc(NC(C)(C)C)n1	-7.87%
COc1cc(-c2nc(-c3ccccc3)c(-c3ccccc3)[nH]2)cc(OC)c1O	15.2%
CC(=O)c1sc(NC(=O)Nc2ccc(C)cc2C)nc1C	30.3%
COc1cc2c3cc1Oc1c(OC)c(OC)cc4c1C(Cc1ccc(O)c(c1)Oc1ccc(cc1)CC3N(C)CC2)N(C)CC4 (stereo unspecified)	1.03%
CCN(CC)CCNc1ncnc2c1[nH]c1ccc(Cl)cc12	14.5%
Cc1cc(C)cc(Nc2cc(C)nc3nc(C(F)(F)F)nn23)c1	-6.02%
CC(C)c1ccc(CNCC(O)c2ccccc2)cc1 (stereo unspecified)	5.28%
O=C1C2=C(Nc3ccccc3SC2c2ccccc2)c2ccccc21 (stereo unspecified)	-7.59%
COc1ccccc1N1CCN(C(CNS(=O)(=O)c2ccc(Cl)cc2)c2cccnc2)CC1 (stereo unspecified)	-2.86%
COc1ccc(C(=O)Nc2nonc2-c2ccc(OC)c(OC)c2)cc1Cl	33.4%
CCCCCC(=O)N1c2ccccc2N=C2CC(c3ccc(OC)c(OC)c3)CC(O)=C2C1c1ccc(C(F)(F)F)cc1 (stereo unspecified)	50.6%
COc1cc(OC)c(N(C)C(=O)c2cc3c(s2)-c2ccccc2S(=O)(=O)C3)cc1Cl	52.2%
COc1ccc(C2NCCc3c2[nH]c2ccccc32)cc1CN1CCN(c2ccc(F)cc2)CC1 (stereo unspecified)	18.2%
COc1ccc(-c2nonc2NC(=O)c2cccc(C)c2)cc1OC	15.3%
CN(C)CCCNc1c2ccccc2nc2ccccc12	85.1%

same assay, conditions: 5 µM; stage: early (I-III) gametocyte; incubation 72 h

Compound	relative % inhibition
O=C(Nc1ccc(N2CCCCC2)c(Cl)c1)c1ccc(Br)o1	8.62%
COC(=O)c1ccc(C2C3=C(O)CC(c4ccc(F)cc4)CC3=Nc3ccccc3N2C(=O)c2ccccc2)cc1 (stereo unspecified)	103%
Clc1cc(Br)ccc1-c1ccc(CNCC2CCNCC2)o1	100%
COc1cc2cc(C(=O)Nc3ccccc3)c(N)nc2cc1OC	99%
Cn1c(=O)c2cc(C(=O)NCCCN3CCCCCC3)sc2c2ccccc21	27.4%
COCCn1c(C)nc2ccccc2c1=O	10.1%
COc1ccc(C(=O)NC(c2ccccc2Cl)c2cc(Cl)c3cccnc3c2O)cc1 (stereo unspecified)	49.4%
CCn1c(SCC(=O)Nc2cc(C(F)(F)F)ccc2Cl)nc2ccccc2c1=O	5.95%
CCOc1cccc2sc(N(Cc3cccnc3)C(=O)C3CCCCC3)nc12	53.7%
Cc1ccc2c(C)nc(Nc3nc(C)cc(-c4ccccc4)n3)nc2c1	88.6%
CCOc1ccc(-c2nonc2NC(=O)c2cccc(C)c2)cc1OCC	94.4%
Cc1cc(NC(=O)c2ccc(-c3ccccc3)cc2)no1	24.9%
COc1ccc(CNC2CCN(c3ccc(NC(=O)c4cccc(Cl)c4)cc3)CC2)cc1OC	79%
FC(F)(F)c1ccc(Nc2nnnc3ccccc23)cc1	2.85%
Cc1ccc(N2C(=O)C3C(C2=O)C2(c4ccccc4)C(=O)C3(c3ccccc3)C(c3ccccc3)=C2c2ccccc2)cc1 (stereo unspecified)	53.3%
Clc1ccc2[nH]c3c(NCCCN4CCOCC4)ncnc3c2c1	97.5%
COc1cccc(Nc2nc(N)c3ccccc3n2)c1	-5.49%
Cc1ccc(N2C3c4ccccc4N(S(=O)(=O)c4ccc(C)cc4)C2c2ccccc2N3S(=O)(=O)c2ccc(C)cc2)cc1	95.1%
C=C(C)CCC(C)N1CCC(N2CCC(C(=O)NCCc3ccccc3)CC2)CC1 (stereo unspecified)	49.4%

Compound	relative % inhibition
CCOc1ccc(Nc2c3ccccc3nc3ccccc23)cc1	84%
CCOC(=O)c1cnc2ccc(OC)cc2c1Nc1ccc(N2CCN(C)CC2)cc1	24.4%
COc1ccc(CNC(=O)c2cc3c(=O)n4ccccc4nc3n(CCc3ccccc3)c2=N)cc1	56.6%
Cc1ccc(CSCc2ccc(C(=O)NC3CC3)o2)cc1	-7.92%
CCCCNc1nc(NC(C)(C)C)nc(NC(C)(C)C)n1	40.6%
COc1cc(-c2nc(-c3ccccc3)c(-c3ccccc3)[nH]2)cc(OC)c1O	29.3%
CC(=O)c1sc(NC(=O)Nc2ccc(C)cc2C)nc1C	63.7%
COc1cc2c3cc1Oc1c(OC)c(OC)cc4c1C(Cc1ccc(O)c(c1)Oc1ccc(cc1)CC3N(C)CC2)N(C)CC4 (stereo unspecified)	73.4%
CCN(CC)CCNc1ncnc2c1[nH]c1ccc(Cl)cc12	79.1%
Cc1cc(C)cc(Nc2cc(C)nc3nc(C(F)(F)F)nn23)c1	10%
CC(C)c1ccc(CNCC(O)c2ccccc2)cc1 (stereo unspecified)	89.6%
O=C1C2=C(Nc3ccccc3SC2c2ccccc2)c2ccccc21 (stereo unspecified)	-12.7%
COc1ccccc1N1CCN(C(CNS(=O)(=O)c2ccc(Cl)cc2)c2cccnc2)CC1 (stereo unspecified)	41.8%
COc1ccc(C(=O)Nc2nonc2-c2ccc(OC)c(OC)c2)cc1Cl	31.6%
CCCCCC(=O)N1c2ccccc2N=C2CC(c3ccc(OC)c(OC)c3)CC(O)=C2C1c1ccc(C(F)(F)F)cc1 (stereo unspecified)	76.3%
COc1cc(OC)c(N(C)C(=O)c2cc3c(s2)-c2ccccc2S(=O)(=O)C3)cc1Cl	93.9%
COc1ccc(C2NCCc3c2[nH]c2ccccc32)cc1CN1CCN(c2ccc(F)cc2)CC1 (stereo unspecified)	90%
COc1ccc(-c2nonc2NC(=O)c2cccc(C)c2)cc1OC	39.2%
CN(C)CCCNc1c2ccccc2nc2ccccc12	101%
